Most compounds without a hit are left out; they make up all but 6.9% or so of the library.
MCF10A rerep: DNA re-replication induction in MCF 10a cells; MCF 10A DNA re-replication, Hoechst nuclear intensity, 48 h; Potency, µM (top dose mostly 46.1 µM), usual class: activators; 350,000 compounds, 2.9% hits; AID 624296; further: nearly all actives have a fitted effect of over 50% in size
KB-V1 MDR tox: KB-V1 MDR subline cytotoxicity. KB-V1 MDR cells viability, CellTiter-Glo, 72 h. Potency, µM (doses to about 46.1 µM), actives largely listed as cytotoxic. 400,000 compounds, 3.4% hits. AID 1347076; further: nearly all actives have a fitted effect of over 60% in size
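Luminescent ATP read-out (CellTiter-Glo, 10 min) measures survival of drug-selected KB-V1 MDR cells after 72 h, 37 degrees C compound exposure. Medium: phenol-red-free DMEM, 10% FBS. Values from fitted concentration-response curves.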
S-ASM inh: human S-ASM enzyme inhibition; placental ASM, HMU-PC fluorogenic substrate, 60 min; Potency, µM (top dose mostly 57.5 µM), hits mostly inhibitors; 340,000 compounds, 0.006% hits; AID 504937
Target sequence (P17405 47-631 limits assumed): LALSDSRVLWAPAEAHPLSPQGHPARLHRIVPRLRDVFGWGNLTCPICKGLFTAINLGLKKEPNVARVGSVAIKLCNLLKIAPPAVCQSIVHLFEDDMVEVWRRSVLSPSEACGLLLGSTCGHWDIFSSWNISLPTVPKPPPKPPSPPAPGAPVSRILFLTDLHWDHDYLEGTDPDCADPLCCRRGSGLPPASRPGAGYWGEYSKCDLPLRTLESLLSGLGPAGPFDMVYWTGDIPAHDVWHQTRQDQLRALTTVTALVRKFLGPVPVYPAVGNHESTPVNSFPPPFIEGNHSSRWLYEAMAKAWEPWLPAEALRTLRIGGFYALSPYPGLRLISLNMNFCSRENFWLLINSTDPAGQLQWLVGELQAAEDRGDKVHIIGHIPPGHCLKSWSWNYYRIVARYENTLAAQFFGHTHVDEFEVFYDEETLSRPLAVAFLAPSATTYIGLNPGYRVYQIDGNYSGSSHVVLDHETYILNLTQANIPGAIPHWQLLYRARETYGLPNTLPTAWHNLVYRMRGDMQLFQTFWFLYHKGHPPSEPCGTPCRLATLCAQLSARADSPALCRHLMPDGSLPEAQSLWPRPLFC
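Steps: dispense placental human ASM, pin compound, wait 10 min at room temperature, add HMU-PC0 substrate at 9 uM final, incubate 60 min at 37 °C, add stop solution raising pH to 10, read fluorescence.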
KB-3-1 cytotox: KB-3-1 parental cell cytotoxicity; KB-3-1 viability, CellTiter-Glo ATP luminescence, 72 h; Potency, µM (highest dose often 46.1 µM), usual class: cytotoxic; 400,000 compounds, 1.4% hits; AID 1347075; further: nearly all actives have a fitted effect of over 60% in size
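Here the drug-naive KB-3-1 line serves as comparator for MDR sub-line selectivity; cells received compound titrations, 72 h at 37 °C, then CellTiter-Glo readout.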
Giardia killer: kills Giardia lamblia; Giardia lamblia trophozoite viability; activity change, % at 7.66 µM, hits read low; 340,000 compounds, 0.15% hits; in the data active means activity change below about -80%; inconclusive means between about -30% and that limit;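 further: parasites exposed to compound for two days anaerobically before the ATP read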
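Each well holds 100 Giardia trophozoites and compound. After two days (48 hrs) at 37 deg C in anaerobic conditions, ATP is quantified by luminescence.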
SW480 rerep: induces DNA re-replication in SW480 colon adenocarcinoma cells | SW480 DNA re-replication, Hoechst DNA content imaging, 48 h | 340,000 compounds, 1.8% hits | Potency, µM (series often up to 46.1 µM), most hits filed as activators | AID 624297; further: nearly all actives have a fitted effect of over 55% in size
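SW480 cells exposed to compounds for 48 hr at 37 C, 5% CO2, then Hoechst-stained 40 min. Nuclear DNA content imaged by fluorescence scanning (405 nm excitation, 500-530 nm emission); re-replication scored as increased high-intensity nuclei.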
Large screens that a line does not name were inactive. Unless noted, the call rests on the fitted dose curve; in most records, active means well fitted curve in the direction sought with a large enough effect; inconclusive means small, poorly fitted or top-dose-only effect, or another doubt; inactive means no such curve, though single readings can be large; an effect the other way counts as inactive or inconclusive.

O=C(Nc1ccc(CN2CCOCC2)cc1)c1ccc(Br)cc1	MCF10A rerep inconclusive
COC(=O)C1C(O)=C(C(C)=Nc2cccc3ccccc23)C(=O)CC1(C)C (configuration not stated)	SW480 rerep 5.8µM
N#Cc1nc(COc2ccc(-c3ccccc3)cc2)oc1N1CCC(C(N)=O)CC1	none (no result: MCF10A rerep, S-ASM inh, SW480 rerep)
COCCCn1c(=N)c(C(=O)NCC2CCCO2)cc2c(=O)n3cc(C)ccc3nc21 (configuration not stated)	KB-V1 MDR tox inconclusive (no result: MCF10A rerep, S-ASM inh, Giardia killer, SW480 rerep)
COc1ccc(C2C(C#N)=C(SC)NC3=C2C(=O)CC(C)(C)C3)cc1 (configuration not stated)	KB-V1 MDR tox inconclusive, KB-3-1 cytotox inconclusive
C/C(N)=C(/C#N)C(=O)CSc1nnc(COc2cc(C)ccc2C)o1	MCF10A rerep 18µM
CCOC(=O)Nc1ccc2nc(Sc3ccc(Cl)cc3)sc2c1	MCF10A rerep inconclusive, SW480 rerep 16µM
O=C(Cn1ncc2c(Cl)cccc21)NCc1cccc(Cl)c1	none (no result: MCF10A rerep, S-ASM inh, Giardia killer, SW480 rerep)
CCCCn1c(=O)[nH]c(=O)c2c1nc(-c1ccc(OCC)cc1)n2CC	none
O=C(NC1CCCCCCC1)C1CCN(S(=O)(=O)N2CCCC2)CC1	KB-V1 MDR tox inconclusive
O=C(Nc1ccc(Cl)cc1C(=O)NCC1CCCO1)c1ccc(Cl)cc1Cl (configuration not stated)	MCF10A rerep inconclusive, KB-V1 MDR tox 10.3µM
O=c1c(Cl)c(Cl)cnn1Cc1nnc(-c2ccc(Cl)cc2)o1	MCF10A rerep 5.8µM, KB-3-1 cytotox inconclusive, SW480 rerep 3.7µM
COc1ccccc1N1CCN(C(=O)c2cn(Cc3ccccc3)nc2-c2cccnc2)CC1	KB-V1 MDR tox inconclusive
Cc1ccccc1NC(=O)c1ccc([N+](=O)[O-])o1	MCF10A rerep 15µM, Giardia killer inconclusive, SW480 rerep inconclusive
CCN(CC)S(=O)(=O)c1ccc2c(c1)c(=O)c(C(=O)NCCCN(C)c1ccccc1)cn2C	none
COC(=O)C1(C)COP(=O)(NC23CC4CC(CC(C4)C2)C3)OC1 (configuration not stated)	KB-V1 MDR tox 18µM
COCCCN(C(C)=O)c1nc(-c2ccc(OC)cc2)cs1	MCF10A rerep inconclusive, KB-V1 MDR tox 7.3µM, KB-3-1 cytotox 12µM, SW480 rerep inconclusive
CC(C)C(NS(=O)(=O)c1c(Cl)cccc1Cl)C(=O)OCC(=O)c1c[nH]c2ccccc12 (configuration not stated)	KB-V1 MDR tox 20.6µM (no result: SW480 rerep)
CCC(=O)NC(c1ccccc1OC)c1ccc2cccnc2c1O (configuration not stated)	KB-V1 MDR tox inconclusive, KB-3-1 cytotox 10.3µM
Cc1ccc(NC(=O)c2cc(S(=O)(=O)N(C)C3CCCCC3)ccc2F)cc1C	none (no result: MCF10A rerep, S-ASM inh, Giardia killer, SW480 rerep)
O=C(CCCCCn1c(=S)[nH]c2ccc(N3CCOCC3)cc2c1=O)NCc1cccc(Cl)c1	MCF10A rerep 16µM, SW480 rerep inconclusive
CC(=O)c1cccc(NC(=S)NC(=O)c2ccccc2C)c1	none
CC(OC(=O)c1snc(C(=O)NC2CCCCC2)c1N)C(=O)NC1CCCCC1 (configuration not stated)	MCF10A rerep 21µM, KB-V1 MDR tox inconclusive, SW480 rerep inconclusive
O=C(Nc1ccc(-c2noc(CCc3ccccc3)n2)cc1)c1cccnc1	MCF10A rerep 16.4µM, KB-V1 MDR tox 16.4µM, KB-3-1 cytotox inconclusive
Cc1ccc(S(=O)(=O)n2nc(C)cc2C)cc1	MCF10A rerep inconclusive
CCN(CC)C(=O)c1sc2c(c1C)c(=O)n(-c1ccccc1)c(=O)n2Cc1c(C)cc(C)cc1C	none (no result: MCF10A rerep, S-ASM inh, Giardia killer, SW480 rerep)
Cc1ccc(Cn2c(C3CCCN3c3nc(-c4ccc(F)cc4)cs3)nc3cc(Cl)c(Cl)cc32)cc1 (configuration not stated)	none
CCOc1ccc(CCNC(=O)Cn2c(=O)oc3ccccc32)cc1OCC	KB-V1 MDR tox 18µM
CON(C)C(=O)CC(CNC(=O)OC(C)(C)C)c1ccc(Cl)cc1 (configuration not stated)	none
CC(C)(C)OC(=O)N1CC2(CCCCC2)CC1Cc1ccc(C(F)(F)F)cc1 (configuration not stated)	none (no result: MCF10A rerep, S-ASM inh, Giardia killer, SW480 rerep)
CCn1c(SCC(=O)N/N=C/C(C)=C\c2ccco2)nnc1-c1ccccc1	MCF10A rerep inconclusive
CCOc1ccccc1OCCNC1CCCC1	MCF10A rerep inconclusive, SW480 rerep 23µM
